Results: the supplement of paper PMC6897291

Tests used:
[1] = system: U-2932; assay: growth inhibition by drug alone (1 - RLU/untreated control) (fraction); higher = stronger inhibition; details: 177Lu-lilotomab satetraxetan 0 ug/ml
In short: (§1)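 With or without 18 h pretreatment by a radiolabelled anti-CD37 antibody conjugate (~600 MBq/mg; 0.5 µg/ml RIVA, 1 µg/ml U-2932), RIVA and U-2932 cells were washed and plated at 3,000 cells/well. Pre-printed compound doses were 10/100 nM for RIVA and 10/1,000 nM for U-2932. Growth inhibition uses RealTime-Glo RLU relative to the untreated no-drug wells. The calculation is 1 − RLU/mean of 48 such wells per plate, with reads daily from day 3 after 1 h at 37°C.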

[2] = system: RIVA; assay: as above; details: 177Lu-lilotomab satetraxetan 0 ug/ml
In short: as §1

[3] = system: U-2932; assay: growth inhibition by drug plus 177Lu-lilotomab satetraxetan (1 - RLU/untreated control) (fraction); higher = stronger inhibition; details: 177Lu-lilotomab satetraxetan 1 ug/ml
In short: as §1

[4] = system: RIVA; assay: as above; details: 177Lu-lilotomab satetraxetan 0.5 ug/ml
In short: as §1

Structure (SMILES)	growth inhibition by drug alone ([1]; 10 nM, time (day): 3)	growth inhibition by drug alone ([1]; 10 nM, time (day): 4)	growth inhibition by drug alone ([1]; 10 nM, time (day): 5)	growth inhibition by drug alone ([1]; 10 nM, time (day): 6)	growth inhibition by drug alone ([1]; 1000 nM, time (day): 3)	growth inhibition by drug alone ([1]; 1000 nM, time (day): 4)	growth inhibition by drug alone ([1]; 1000 nM, time (day): 5)	growth inhibition by drug alone ([1]; 1000 nM, time (day): 6)	growth inhibition by drug alone ([2]; 10 nM, time (day): 3)	growth inhibition by drug alone ([2]; 10 nM, time (day): 4)	growth inhibition by drug alone ([2]; 10 nM, time (day): 5)	growth inhibition by drug alone ([2]; 10 nM, time (day): 6)	growth inhibition by drug alone ([2]; 100 nM, time (day): 3)	growth inhibition by drug alone ([2]; 100 nM, time (day): 4)	growth inhibition by drug alone ([2]; 100 nM, time (day): 5)	growth inhibition by drug alone ([2]; 100 nM, time (day): 6)	growth inhibition by drug plus 177Lu-lilotomab satetraxetan ([3]; 10 nM, time (day): 3)	growth inhibition by drug plus 177Lu-lilotomab satetraxetan ([3]; 10 nM, time (day): 4)	growth inhibition by drug plus 177Lu-lilotomab satetraxetan ([3]; 10 nM, time (day): 5)	growth inhibition by drug plus 177Lu-lilotomab satetraxetan ([3]; 10 nM, time (day): 6)	growth inhibition by drug plus 177Lu-lilotomab satetraxetan ([3]; 1000 nM, time (day): 3)	growth inhibition by drug plus 177Lu-lilotomab satetraxetan ([3]; 1000 nM, time (day): 4)	growth inhibition by drug plus 177Lu-lilotomab satetraxetan ([3]; 1000 nM, time (day): 5)	growth inhibition by drug plus 177Lu-lilotomab satetraxetan ([3]; 1000 nM, time (day): 6)	growth inhibition by drug plus 177Lu-lilotomab satetraxetan ([4]; 10 nM, time (day): 3)	growth inhibition by drug plus 177Lu-lilotomab satetraxetan ([4]; 10 nM, time (day): 4)	growth inhibition by drug plus 177Lu-lilotomab satetraxetan ([4]; 10 nM, time (day): 5)	growth inhibition by drug plus 177Lu-lilotomab satetraxetan ([4]; 10 nM, time (day): 6)	growth inhibition by drug plus 177Lu-lilotomab satetraxetan ([4]; 100 nM, time (day): 3)	growth inhibition by drug plus 177Lu-lilotomab satetraxetan ([4]; 100 nM, time (day): 4)	growth inhibition by drug plus 177Lu-lilotomab satetraxetan ([4]; 100 nM, time (day): 5)	growth inhibition by drug plus 177Lu-lilotomab satetraxetan ([4]; 100 nM, time (day): 6)
COc1cc2nccc(Oc3ccc(NC(=O)NC4CC4)c(Cl)c3)c2cc1C(N)=O [E7080 (Lenvatinib)]	-0.0768	-0.0782	-0.0262	0.0583	-0.0598	-0.0139	-0.0471	0.0893	-0.272	-0.277	-0.3	-0.325	-0.113	-0.192	-0.168	-0.219	-0.0798	-0.0346	0.0178	0.0795	-0.0775	0.00296	0.0372	0.201	0.331	0.478	0.485	0.496	0.364	0.44	0.454	0.461
CCC(=O)N1CCN(c2ccc(-n3c(=O)ccc4cnc5ccc(-c6cnc7ccccc7c6)cc5c43)cc2C(F)(F)F)CC1 [Torin 1]	0.203	0.128	0.0048	-0.022	0.9	0.883	0.866	0.87	0.0288	0.0386	-0.0391	-0.398	0.409	0.37	0.289	0.104	0.168	0.161	0.208	0.242	0.904	0.878	0.875	0.879	0.556	0.599	0.631	0.621	0.595	0.604	0.565	0.531
COc1cc2nc(N3CCCN(C)CC3)nc(NC3CCN(Cc4ccccc4)CC3)c2cc1OC	0.128	0.0539	-0.00458	-0.0956	0.00727	0.0766	0.0688	0.0239	0.0768	0.122	0.055	-0.0793	0.209	0.192	0.165	0.117	0.0951	0.135	0.169	0.207	0.133	0.247	0.267	0.319	0.498	0.588	0.618	0.631	0.469	0.552	0.569	0.565
